The molecules below were run on Madurella mycetomatis MM55 (assay: growth relative to untreated control; higher = less inhibition, active = 20 or less). Details: 100 µM.
Outline: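 For each test, a hyphal fragment suspension of M. mycetomatis MM55 or F. senegalensis CBS197.79 was prepared in colourless RPMI 1640 with L-glutamine and MOPS at 68–72% transmission at 660 nm. Exposure to compound at 100 or 25 µM ran for 7 days at 37 °C in 96-well plates, followed by viability reading with MTS (2 h, 490 nm) or resazurin (600 nm). Growth corresponds to metabolic activity relative to the untreated growth control after correction of both with a blank of medium and dye.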

Structure (SMILES)	growth
O=C1C=C(N(Cc2ccc(Cl)nc2)CC(F)F)CO1	114% (inactive)
C/C=C(\C)C(=O)O[C@H]1C[C@@H](OC(C)=O)[C@@]2(C(=O)OC)CO[C@H]3[C@@H](O)[C@@](C)([C@]45O[C@@]4(C)[C@H]4C[C@@H]5O[C@@H]5OC=C[C@@]54O)[C@H]4[C@]1(CO[C@]4(O)C(=O)OC)[C@@H]32	106% (inactive)
CC1(C)C(/C=C(\Cl)c2ccc(Cl)cc2)C1C(=O)OC(C#N)c1ccc(F)c(Oc2ccccc2)c1 (centres undefined)	119% (inactive)
CC1(Nc2ncc3nc(Nc4cc(Cl)cc(C(F)(F)F)c4)n(C4CCNC4)c3n2)CC1 (centres undefined)	6.62% (active)
N#Cc1nn(-c2c(Cl)cc(C(F)(F)F)cc2Cl)c(NCc2ccccn2)c1SC(F)F	131% (inactive)
CCS(=O)c1c(C#N)nn(-c2c(Cl)cc(C(F)(F)F)cc2Cl)c1N (centres undefined)	92.4% (inactive)
CN/C(=N/CC1CCOC1)N[N+](=O)[O-] (centres undefined)	125% (inactive)
Cc1nc(N(C)C)nc(OC(=O)N(C)C)c1C	137% (inactive)
CN1CCN(C(=O)O[C@H]2c3nccnc3C(=O)N2c2ccc(Cl)cn2)CC1	88.8% (inactive)
CN(C)CCn1c(Nc2cc(Cl)cc(C(F)(F)F)c2)nc2cnc(NC3CCC3)cc21	104% (inactive)
O=C(NC(=O)c1c(F)cccc1F)Nc1ccc(Cl)c(Oc2ncc(C(F)(F)F)cc2Cl)c1	149% (inactive)
CC1(C)C(C=C(Cl)Cl)C1C(=O)OC(C#N)c1ccc(F)c(Oc2ccccc2)c1 (centres undefined)	146% (inactive)
Cc1sc2c(c1C)C(c1ccc(Cl)cc1)=N[C@@H](CC(=O)OC(C)(C)C)c1nnc(C)n1-2	4.14% (active)
CC(F)c1ncnc(NCCc2ccc(OC(F)(F)F)cc2)c1Cl (centres undefined)	10.1% (active)

Reference: the supplement of paper PMC11172423
